Consider three compounds from PubChem BioAssay (EPA / NIEHS).

Usually AC50 stands for the concentration at which the activity in the assay is half-maximal.

Results filed as inconclusive are left out. Calls of active or inactive are those of the source. The calls were made as follows, unless noted: active = hit-call score of the fitted dose curve at least 0.9, where 1 is the maximum; inactive = score below 0.9.

Read-out in test [1]: NAD(P)H dehydrogenase [quinone] 1 (NQO1), NQO1 (gene 1728)
Nature of the test: LTEA_HepaRG_NQO1: Life Technologies and Expression Analysis (LTEA) Assay for NAD(P)H dehydrogenase [quinone] 1 (NQO1) using HepaRG (AID 2283526). Particulars: mRNA level, 48 h; actives raise or lower the signal. Summed up: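 qRT-PCR read-out (Fluidigm TaqMan), normalized to three housekeeping genes, after 48 h chemical exposure of HepaRG cells. Concentrations: eight points, top 100 uM, half-log steps, 0.5% DMSO vehicle. Gain or loss of signal fitted relative to DMSO.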

Read-out in test [2]: Nuclear factor erythroid 2-related factor 2 (Homo sapiens) (UniProt Q16236)
Nature of the test: LTEA_HepaRG_NFE2L2: Life Technologies and Expression Analysis (LTEA) Assay for Nuclear factor erythroid 2-related factor 2 (NFE2L2) Transcription Factor using HepaRG (AID 2283527). The conditions noted are these: mRNA level, 48 h; actives raise or lower the signal. Summed up: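 Human liver HepaRG line treated in duplicate for 48 h with an eight-point series topping at 100 uM. Gene expression of NFE2L2 by qRT-PCR, bidirectionally fitted against the vehicle control.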

Read-out in test [3]: succinate dehydrogenase complex iron sulfur subunit B (SDHB), SDHB (gene 6390)
Nature of the test: LTEA_HepaRG_SDHB: Life Technologies and Expression Analysis (LTEA) Assay for succinate dehydrogenase complex iron sulfur subunit B (SDHB) using HepaRG (AID 2283528). The conditions noted are these: mRNA level, 48 h; actives raise or lower the signal. Put shortly: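 SDHB transcript level read by TaqMan qRT-PCR, housekeeping-normalised (ACTB, GAPDH, POLR2A), after 48 h chemical treatment of plated HepaRG cells; eight concentrations top 100 uM, half-log steps, 0.5% DMSO, duplicates; fitted both directions against DMSO.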

Read-out in test [4]: Signal transducer and activator of transcription 3 (Homo sapiens) (UniProt P40763)
Nature of the test: LTEA_HepaRG_STAT3: Life Technologies and Expression Analysis (LTEA) Assay for Signal transducer and activator of transcription (STAT3) using HepaRG (AID 2283529). The conditions noted are these: mRNA level, 48 h; actives raise or lower the signal. Put shortly: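 In this transcriptional endpoint, HepaRG cultures receive test chemicals at up to 100 uM for 48 h, tested in duplicate. STAT3 mRNA is normalized to ACTB, GAPDH and POLR2A.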

Read-out in test [5]: sulfotransferase 2A1 (SULT2A1), SULT2A1 (gene 6822)
Nature of the test: LTEA_HepaRG_SULT2A1: Life Technologies and Expression Analysis (LTEA) Assay for sulfotransferase 2A1 (SULT2A1) using HepaRG (AID 2283531). Particulars: mRNA level, 48 h; actives raise or lower the signal. Summed up: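 HepaRG, 48 h chemical exposure, 8-pt half-log curve from 100 uM in 0.5% DMSO, duplicates. Readout: TaqMan qRT-PCR of SULT2A1 mRNA, housekeeping-normalized. Bidirectional fit vs DMSO baseline.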

Read-out in test [6]: Transforming Growth Factor (TGFA), TGFA (gene 7039)
Nature of the test: LTEA_HepaRG_TGFA: Life Technologies and Expression Analysis (LTEA) Assay for Transforming Growth Factor (TGFA) using HepaRG (AID 2283532). Particulars: mRNA level, 48 h; actives raise or lower the signal. Summed up:
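Gene expression of TGFA was quantified by qRT-PCR after human HepaRG cells were treated for 48 h with test chemicals (eight concentrations, highest 100 uM, 0.5% DMSO). Activity in either direction was fitted relative to DMSO.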

Read-out in test [7]: Transforming Growth Factor (TGFB1), TGFB1 (gene 7040)
Nature of the test: LTEA_HepaRG_TGFB1: Life Technologies and Expression Analysis (LTEA) Assay for Transforming Growth Factor (TGFB1) Transporter using HepaRG (AID 2283533). The conditions noted are these: mRNA level, 48 h; actives raise or lower the signal. Summed up: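 qRT-PCR readout of TGFB1 transcript in HepaRG lysates, normalized to three housekeeping genes; gain or loss of signal fitted relative to 0.5% DMSO vehicle. Exposure: 48 h, 8-point curve from 100 uM, duplicate wells.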

Read-out in the next test: TIMP1, TIMP1 (gene 7076)
Nature of the test: LTEA_HepaRG_TIMP1: Life Technologies and Expression Analysis (LTEA) Assay for TIMP1 using HepaRG (AID 2283534). The conditions noted are these: mRNA level, 48 h; actives raise or lower the signal. Put shortly:
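HepaRG, 48 h exposure, 8-pt half-log series from 100 uM in 0.5% DMSO, duplicates; TIMP1 transcript by Fluidigm qRT-PCR, housekeeping-normalized; bidirectional curve fit vs DMSO baseline.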

Read-out in test [8]: Tumor necrosis factor receptor 1 (TNFRSF1A), TNFRSF1A (gene 7132)
Nature of the test: LTEA_HepaRG_TNFRSF1A: Life Technologies and Expression Analysis (LTEA) Assay for Tumor necrosis factor receptor 1 (TNFRSF1A) using HepaRG (AID 2283535). Particulars: mRNA level, 48 h; actives raise or lower the signal. Summed up: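 HepaRG, 48 h plating then 48 h chemical exposure, serum-free induction media; 8-pt CRC from 100 uM, half-log, 0.5% DMSO vehicle, duplicates. Readout: TaqMan qRT-PCR (Fluidigm), housekeeping-gene normalized; bidirectional fit vs DMSO.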

Read-out in test [9]: Thyroid Hormone Responsive (THRSP), THRSP (gene 7069)
Nature of the test: LTEA_HepaRG_THRSP: Life Technologies and Expression Analysis (LTEA) Assay for Thyroid Hormone Responsive (THRSP) using HepaRG (AID 2283536). The conditions noted are these: mRNA level, 48 h; actives raise or lower the signal. Put shortly: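 Cell model: human HepaRG, approx. 100,000 cells/well, 0.5% DMSO vehicle. Exposure lasts 48 h; phenobarbital 1 mM serves as induction positive control. Gene expression is measured by qRT-PCR against three endogenous control genes.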

Read-out in test [10]: Cellular tumor antigen p53 (Homo sapiens) (UniProt P04637)
Nature of the test: LTEA_HepaRG_TP53: Life Technologies and Expression Analysis (LTEA) Assay for Tumor Protein P53 (TP53) using HepaRG (AID 2283537). Particulars: mRNA level, 48 h; actives raise or lower the signal. Put shortly: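 TP53 transcript measured by qRT-PCR, normalized to three housekeeping genes, after 48 h treatment of human HepaRG cultures with chemicals from 100 uM downward in half-log steps (0.5% DMSO vehicle, serum-free induction medium). Up- or down-regulation fitted against DMSO.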

Read-out in test [11]: UDP glucuronosyltransferase (UGT1A1), UGT1A1 (gene 54658)
Nature of the test: LTEA_HepaRG_UGT1A1: Life Technologies and Expression Analysis (LTEA) Assay for UDP glucuronosyltransferase (UGT1A1) using HepaRG (AID 2283538). The conditions noted are these: mRNA level, 48 h; actives raise or lower the signal. Put shortly:
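HepaRG, 48 h chemical exposure (top 100 uM, half-log 8-pt, 0.5% DMSO vehicle), duplicate wells; qRT-PCR (TaqMan, Fluidigm array) for UGT1A1 mRNA, housekeeping-normalized; bidirectional curve fit vs DMSO baseline.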

Read-out in test [12]: UDP glucuronosyltransferase (UGT1A6), UGT1A6 (gene 54578)
Nature of the test: LTEA_HepaRG_UGT1A6: Life Technologies and Expression Analysis (LTEA) Assay for UDP glucuronosyltransferase (UGT1A6) using HepaRG (AID 2283539). The conditions noted are these: mRNA level, 48 h; actives raise or lower the signal. Put shortly:
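qRT-PCR readout of UGT1A6 mRNA (normalized to ACTB/GAPDH/POLR2A) in differentiated HepaRG cells after 48 h chemical exposure; 8 concentrations, top 100 uM, half-log steps, 0.5% DMSO. Bidirectional curve fit relative to DMSO baseline.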

Read-out in test [13]: X-box binding protein 1 (XBP1), XBP1 (gene 7494)
Nature of the test: LTEA_HepaRG_XBP1: Life Technologies and Expression Analysis (LTEA) Assay for X-box binding protein 1 (XBP1) using HepaRG (AID 2283540). Particulars: mRNA level, 48 h; actives raise or lower the signal. Summed up:
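HepaRG, 48 h exposure, 8-pt half-log CRC top 100 uM, 0.5% DMSO vehicle, duplicates. Readout: TaqMan qRT-PCR of XBP1 mRNA, housekeeping-normalised (ACTB/GAPDH/POLR2A); bidirectional fit vs DMSO baseline.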

A short description of test [14]: LTEA_HepaRG_LDH_cytotoxicity: Cytotoxicity Assessment in the Life Technologies and Expression Analysis (LTEA) Assay (AID 2283563; active = hit-call score of the fitted dose curve at least 0.9, where 1 is the maximum;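 as to AC50: LDH activity released into spent culture medium as a marker of cell death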). Summed up: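 HepaRG (human liver line), 48 h exposure, 8-pt half-log series from 100 uM, 0.5% DMSO vehicle, duplicates. Read-out: LDH in spent medium. Positive-direction fit vs DMSO baseline.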
The target in test [15] is Cellular tumor antigen p53 (Homo sapiens) (UniProt P04637). Nature of the test: TOX21_p53_BLA_p2_ratio: Tox21 HCT-116 p53 Agonism Beta-lactamase Assay, Ratio, Phase 2 (AID 2283592; active = hit-call score of the fitted dose curve at least 0.9, where 1 is the maximum). Summed up:
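Readout: blue/green (460/530 nm) FRET emission ratio after 2 h CCF4-AM loading at room temperature, excitation 405 nm. HCT116 p53 bla cells, 16 h compound exposure at 37C, 5% CO2; agonist direction fitted against DMSO baseline.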

Test [16] can be described thus: TOX21_p53_BLA_p2_viability: Viability Assessment in the Tox21 HCT-116 p53 Agonism Beta-lactamase Assay, Phase 2 (AID 2283591; active = hit-call score of the fitted dose curve at least 0.9, where 1 is the maximum;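 also: actives lower the ATP signal meaning cytotoxicity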). Put shortly: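 HCT-116 p53-bla cells (4000/well) rested 5 h at 37C, then received compounds in DMSO (217-fold dilution) for 16 h at 37C, 5% CO2. After the CCF4 read, CellTiter-Glo was added; ATP luminescence was read after 30 min at room temperature.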

A short description of test [17]: TOX21_p53_BLA_p3_viability: Viability Assessment in the Tox21 HCT-116 p53 Agonism Beta-lactamase Assay, Phase 3 (AID 2283593; active = hit-call score of the fitted dose curve at least 0.9, where 1 is the maximum;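 also: cells exposed to compound for 16 h before reading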). Put shortly:
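HCT-116 cells (4000/well) rested 5 h at 37C, then got DMSO compounds by pin tool (217-fold dilution) for 16 h at 37C, 5% CO2. After the bla read, CellTiter-Glo was added and luminescence read at 30 min, room temperature.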

Cellular tumor antigen p53 (Homo sapiens), sequence (P04637 whole entry, looked up): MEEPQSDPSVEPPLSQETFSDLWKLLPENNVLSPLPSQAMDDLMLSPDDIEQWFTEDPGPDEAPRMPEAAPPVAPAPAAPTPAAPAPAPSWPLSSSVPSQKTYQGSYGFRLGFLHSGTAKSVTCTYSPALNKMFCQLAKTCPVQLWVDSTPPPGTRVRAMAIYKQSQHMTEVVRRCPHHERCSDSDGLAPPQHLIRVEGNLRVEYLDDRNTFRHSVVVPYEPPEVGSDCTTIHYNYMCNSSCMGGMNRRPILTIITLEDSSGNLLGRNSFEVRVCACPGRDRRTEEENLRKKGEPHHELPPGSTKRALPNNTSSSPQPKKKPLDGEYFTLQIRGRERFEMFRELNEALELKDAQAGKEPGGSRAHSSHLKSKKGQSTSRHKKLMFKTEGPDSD
Nuclear factor erythroid 2-related factor 2 (Homo sapiens), sequence (Q16236 whole entry, looked up): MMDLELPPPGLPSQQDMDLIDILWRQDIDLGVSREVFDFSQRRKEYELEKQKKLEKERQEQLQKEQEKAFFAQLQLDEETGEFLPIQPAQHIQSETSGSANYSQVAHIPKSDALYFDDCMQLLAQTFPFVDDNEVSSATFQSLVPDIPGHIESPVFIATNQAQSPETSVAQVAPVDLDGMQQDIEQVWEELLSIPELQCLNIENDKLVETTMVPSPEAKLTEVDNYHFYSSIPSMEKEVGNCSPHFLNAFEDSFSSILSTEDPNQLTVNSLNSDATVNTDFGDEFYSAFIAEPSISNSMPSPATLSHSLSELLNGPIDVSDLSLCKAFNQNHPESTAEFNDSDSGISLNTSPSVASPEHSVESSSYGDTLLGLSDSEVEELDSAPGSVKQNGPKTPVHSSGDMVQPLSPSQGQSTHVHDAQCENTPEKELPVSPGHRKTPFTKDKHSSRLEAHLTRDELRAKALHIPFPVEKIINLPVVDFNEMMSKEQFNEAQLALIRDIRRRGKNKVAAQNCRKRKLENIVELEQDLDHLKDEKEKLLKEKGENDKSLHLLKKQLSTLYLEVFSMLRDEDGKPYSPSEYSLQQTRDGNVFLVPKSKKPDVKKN
Signal transducer and activator of transcription 3 (Homo sapiens), sequence (P40763 whole entry, looked up): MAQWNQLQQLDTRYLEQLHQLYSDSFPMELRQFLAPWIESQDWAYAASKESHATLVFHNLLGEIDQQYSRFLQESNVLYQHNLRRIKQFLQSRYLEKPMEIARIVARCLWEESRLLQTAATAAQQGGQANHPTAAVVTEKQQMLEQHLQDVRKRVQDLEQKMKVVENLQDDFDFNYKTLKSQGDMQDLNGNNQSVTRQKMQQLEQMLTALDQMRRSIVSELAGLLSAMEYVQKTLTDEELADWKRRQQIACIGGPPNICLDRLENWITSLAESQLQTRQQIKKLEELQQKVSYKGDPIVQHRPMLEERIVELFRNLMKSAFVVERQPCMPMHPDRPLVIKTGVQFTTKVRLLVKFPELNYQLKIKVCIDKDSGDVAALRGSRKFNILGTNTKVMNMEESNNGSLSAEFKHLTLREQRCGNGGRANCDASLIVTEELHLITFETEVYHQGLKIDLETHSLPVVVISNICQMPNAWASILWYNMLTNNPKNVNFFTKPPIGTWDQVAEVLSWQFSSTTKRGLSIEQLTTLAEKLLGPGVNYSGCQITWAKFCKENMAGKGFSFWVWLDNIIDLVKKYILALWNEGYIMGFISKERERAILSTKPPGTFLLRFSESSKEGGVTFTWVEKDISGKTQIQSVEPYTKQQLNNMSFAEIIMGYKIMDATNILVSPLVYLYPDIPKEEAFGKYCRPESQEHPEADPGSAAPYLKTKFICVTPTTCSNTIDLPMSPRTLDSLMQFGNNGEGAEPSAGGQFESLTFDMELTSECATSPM

`COP(=O)(OC)SCn1c(=O)oc2cc(Cl)cnc21`: the call in [1], in test [2], in test [3], in [4], in test [5] and in test [6] was inactive. For the same compound, the outcome in [7] is “inactive”; in the test with TIMP1, TIMP1 (gene 7076) it was “inactive”; in [10], “inactive”; in [13], “inactive”; in test [15] it was “inactive”. The AC50 is 0.262 µM (active) in test [8]; 73.4 µM (active) in test [9]; 9.92 µM (active) in test [11]; 9.92 µM (active) in [12]; 74.2 µM (active) in [14].
`COP(=O)(OC)C(O)C(Cl)(Cl)Cl` (stereo not given): the compound was called inactive in [1], in test [2], in test [3], in [4], in [5] and in [6]. For the same compound, the result in test [7], in test [9], in test [10], in test [13], in test [14] and in test [16] was inactive. Further, the outcome in [15] and in [17] was inactive. Further, the AC50 with TIMP1, TIMP1 (gene 7076) is 0.0702 µM (active); in test [8], 0.109 µM (active); in test [11], 0.0534 µM (active); in [12] it was 0.103 µM (active).
With `CC1=NNC(=O)N(/N=C/c2cccnc2)C1`, the call in test [1], in test [2], in test [3], in test [4], in test [5] and in test [6] was inactive. In addition, the outcome was “inactive” in test [7]; “inactive” with TIMP1, TIMP1 (gene 7076); “inactive” in [8]; “inactive” in test [10]; “inactive” in test [11]; “inactive” in test [12]. Moreover, the compound was classed as inactive in test [13], in test [14] and in [15]. Further, the concentration at half-maximal activity (AC50) in test [9] was 12.9 µM (active).
